This passage reports Potency and outcome results from PubChem BioAssay (Tox21).

A short description of experiment [1]: qHTS assay to identify small molecule antagonists of the glucocorticoid receptor (GR) signaling pathway - cell viability counter screen (AID 720693). Further: nearly all actives have a fitted effect of over 55% in size.
Experiment [2] in a line: qHTS assay for identifying genotoxic compounds that show differential cytotoxicity against isogenic chicken DT40 cell lines with known DNA damage response pathways - Rev3 mutant cell line (AID 743014). Further: nearly all actives have a fitted effect of over 55% in size.
Experiment [3] in a line: qHTS assay for identifying genotoxic compounds that show differential cytotoxicity against isogenic chicken DT40 cell lines with known DNA damage response pathways - Rad54/Ku70 mutant cell line (AID 743015). Further: nearly all actives have a fitted effect of over 60% in size.
A short description of experiment [4]: qHTS assay to identify small molecule antagonists of the androgen receptor (AR) signaling pathway - cell viability counter screen (AID 743033; further: nearly all actives have a fitted effect of over 45% in size).
Experiment [5] in a line: qHTS assay to identify small molecule antagonists of the androgen receptor (AR) signaling pathway using the MDA cell line - cell viability counter screen (AID 743041; further: nearly all actives have a fitted effect of over 45% in size). In short, it runs like this:
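In this qHTS counter assay, fluorescence intensity after CellTiter-Fluor addition indicated viability of MDA-kb2 AR-luc cells given compounds and R1881 for 16 h at 37C.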

Experiment [6] can be described thus: qHTS assay to identify small molecule antagonists of the thyroid receptor (TR) signaling pathway - cell viability counter screen (AID 743064). Further: nearly all actives have a fitted effect of over 50% in size. Further: potency means the concentration at half of the fitted maximal effect. Put shortly: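 Fluorescence from CellTiter-Fluor, added after 23.5 h exposure at 37 °C, reported viability of GH3.TRE-Luc cells co-treated with compound and 1 nM T3. Measured in the same wells as the luciferase TR readout.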

The nature of experiment [7]: qHTS assay to identify small molecule antagonists of the thyroid receptor (TR) signaling pathway (AID 743065). Further: series mostly up to about 70 µM; nearly all actives have a fitted effect of over 55% in size. Put shortly: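 GH3.TRE-Luc rat pituitary cells carrying two TR response elements driving luciferase were plated for 4 h, given compound plus 1 nM T3 (final), and incubated 23.5 h at 37 C. ONE-Glo luminescence measured reporter inhibition; CellTiter-Fluor fluorescence tracked cytotoxicity.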

The test system of experiment [8] is thyroid hormone receptor (rat, GH3 cells). Put plainly: qHTS assay to identify small molecule agonists of the thyroid receptor (TR) signaling pathway (AID 743066; calls by dose curve; further: potency means the concentration at half of the fitted maximal effect).
Experiment [9] concerns the target Estrogen receptor (Homo sapiens) (UniProt P03372). Put plainly: qHTS assay to identify small molecule antagonists of the estrogen receptor alpha (ER-alpha) signaling pathway (AID 743069; active means well fitted curve in the direction sought with a large enough effect in the signal ratio in the repeat runs, not every such curve was filed as active; the % refers to the signal ratio). Put shortly: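 A 17beta-estradiol challenge was applied right after compound transfer to ER-alpha-UAS-bla HEK293 cells previously kept in charcoal-stripped serum. Plates stood 18 hr at 37C and 5% CO2; fluorescence was read following 2 hr FRET substrate loading at room temperature.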

A short description of experiment [10]: qHTS assay to identify small molecule antagonists of the estrogen receptor alpha (ER-alpha) signaling pathway - cell viability counter screen (AID 743074; calls by dose curve;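 further: HEK293 cells carrying ER-alpha-UAS-bla reporter stimulated with 17beta-estradiol; nearly all actives have a fitted effect of over 45% in size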).
The target of experiment [11] is Estrogen receptor (Homo sapiens) (UniProt P03372). Put plainly: qHTS assay to identify small molecule agonists of the estrogen receptor alpha (ER-alpha) signaling pathway (AID 743075; calls by dose curve;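 further: HEK293 GripTite cells with ER-alpha and UAS-driven beta-lactamase reporter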).
For experiment [12] the target is unchanged. Put plainly: qHTS assay to identify small molecule agonists of the estrogen receptor alpha (ER-alpha) signaling pathway using the BG1 cell line (AID 743079). Further: nearly all actives have a fitted effect of over 20% in size. Further: potency means the concentration at half of the fitted maximal effect.
Experiment [13] is described as follows: qHTS assay to identify small molecule antagonists of the estrogen receptor alpha (ER-alpha) signaling pathway using the BG1 cell line (AID 743080; calls by dose curve;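 further: BG1 cells stimulated with 17beta-estradiol alongside compound; series mostly up to about 70 µM; nearly all actives have a fitted effect of over 25% in size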). Put shortly:
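BG1-Luc-4E2 cells (endogenous full-length ER-alpha, 4xERE luciferase) hormone-starved 5 days in charcoal-stripped FBS, plated 4,000/well for 24 h, then compound plus 17beta-estradiol for 21.5 h at 37 C; ONE-Glo luminescence read.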

The nature of experiment [14]: qHTS assay to identify small molecule antagonists of the estrogen receptor alpha (ER-alpha) signaling pathway using the BG1 cell line - cell viability counter screen (AID 743081).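 Further: compound given together with 17beta-estradiol as the ER stimulus; series mostly up to about 70 µM; nearly all actives have a fitted effect of over 45% in size.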
The target of the next experiment is Aromatase (Homo sapiens) (UniProt P11511). Put plainly: qHTS assay to identify aromatase inhibitors (AID 743083). Further: series mostly up to about 70 µM; nearly all actives have a fitted effect of over 55% in size.
Experiment [15] is described as follows: qHTS assay for identifying genotoxic compounds that show differential cytotoxicity against isogenic chicken DT40 cell lines with known DNA damage response pathways - wild type cell line (AID 743012). Further: nearly all actives have a fitted effect of over 60% in size. In short, it runs like this:
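Endpoint: CellTiter-Glo luminescence, 30 min RT. Cells: wild type DT40, 300/well. Exposure: compounds in DMSO, 40 h, 37 C/5% CO2, after ~0.5 h pre-incubation.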

Structures are written as SMILES. Inconclusive results are not listed. Unmarked numbers belong to inactive results. Active and inactive are the calls of the source. Unless noted, the call rests on the fitted dose curve; in most records, active means well fitted curve in the direction sought with a large enough effect in the repeat runs; inconclusive means weak or mixed curves; inactive means no such curve, though single readings can be large; an effect the other way counts as inactive or inconclusive.

Chain of Aromatase (Homo sapiens) (P11511 whole entry, looked up): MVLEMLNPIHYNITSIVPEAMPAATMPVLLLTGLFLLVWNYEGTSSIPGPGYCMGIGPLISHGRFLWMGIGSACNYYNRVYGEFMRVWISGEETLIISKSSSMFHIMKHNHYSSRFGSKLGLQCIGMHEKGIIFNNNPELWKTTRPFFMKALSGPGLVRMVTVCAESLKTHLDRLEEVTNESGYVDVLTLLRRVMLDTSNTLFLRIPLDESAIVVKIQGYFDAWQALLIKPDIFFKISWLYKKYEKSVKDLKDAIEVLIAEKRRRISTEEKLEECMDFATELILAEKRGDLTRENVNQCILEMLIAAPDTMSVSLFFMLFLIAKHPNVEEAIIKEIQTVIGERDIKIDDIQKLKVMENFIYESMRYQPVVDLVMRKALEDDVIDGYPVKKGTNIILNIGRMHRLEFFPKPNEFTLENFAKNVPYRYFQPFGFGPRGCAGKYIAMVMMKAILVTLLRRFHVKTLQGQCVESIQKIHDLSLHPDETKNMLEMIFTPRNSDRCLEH
Chain of Estrogen receptor (Homo sapiens) (P03372 whole entry, looked up): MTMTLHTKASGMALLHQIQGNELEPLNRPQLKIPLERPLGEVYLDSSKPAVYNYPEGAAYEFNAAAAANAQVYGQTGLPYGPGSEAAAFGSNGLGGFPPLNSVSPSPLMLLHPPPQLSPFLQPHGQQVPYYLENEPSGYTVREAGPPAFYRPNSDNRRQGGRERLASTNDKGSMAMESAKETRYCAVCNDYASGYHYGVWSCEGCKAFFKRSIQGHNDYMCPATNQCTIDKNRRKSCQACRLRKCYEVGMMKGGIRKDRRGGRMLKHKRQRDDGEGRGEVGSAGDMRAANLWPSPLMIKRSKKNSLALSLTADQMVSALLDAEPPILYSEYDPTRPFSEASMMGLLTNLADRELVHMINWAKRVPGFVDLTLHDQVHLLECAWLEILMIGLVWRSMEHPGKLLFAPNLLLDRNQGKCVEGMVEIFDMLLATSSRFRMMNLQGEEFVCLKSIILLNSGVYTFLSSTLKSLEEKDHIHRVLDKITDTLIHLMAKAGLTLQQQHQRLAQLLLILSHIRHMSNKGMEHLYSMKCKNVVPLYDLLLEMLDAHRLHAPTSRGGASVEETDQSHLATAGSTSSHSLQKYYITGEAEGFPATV

Regarding `CC(=O)OC(C)c1ccccc1` (stereo not drawn), the Potency result in experiment [1], in experiment [2], in [3], in experiment [6], in experiment [7] and in [8] was “inactive” throughout. For the same molecule, the Potency entry in experiment [9], in [10], in experiment [11] and in [12] was “inactive” each time. The outcome (in experiment [4]; in experiment [5]; in [13]; in experiment [14]; in the experiment with Aromatase (Homo sapiens)) was inactive.

Consider `Cc1nc(C)nc(N2C[C@@H](C)N(c3ccnc([C@@H](C)O)n3)[C@@H](C)C2)n1`, for which the Potency entry in [1], in experiment [15], in [7], in [8], in [9] and in [10] was “inactive” in each case. Also, the Potency result in [11] and in [12] was “inactive” throughout. In addition, the call (in [4]; in experiment [5]; in experiment [13]; in [14]; with Aromatase (Homo sapiens)) was inactive.

For the molecule `CCCCOC(=O)[C@@H](C)Oc1ccc(Oc2ccc(C(F)(F)F)cn2)cc1`, the Potency entry in experiment [1], in [2], in experiment [3], in experiment [8], in [10] and in experiment [11] was “inactive” throughout. For the same molecule, the outcome in experiment [4], in [5], in experiment [13] and in experiment [14] was inactive. In experiment [12], the Potency is 61.5 µM (active).

As for `O=C(O)CCNC(=O)c1ccccc1`, the Potency result in experiment [1], in [2], in experiment [3], in experiment [6], in [7] and in experiment [9] was “inactive” in each case. Moreover, the Potency entry in [10] and in [11] was “inactive” in each case. The result (in experiment [4]; in experiment [5]; in [13]; in [14]; with Aromatase (Homo sapiens)) was inactive. The Potency in experiment [8] is 11.9 µM (active).

As for `CCCC(C)CC` (stereo not drawn), the Potency result in experiment [1], in experiment [2], in experiment [3], in experiment [6], in experiment [7] and in experiment [8] was “inactive” each time. Besides, the Potency result in experiment [10] is “inactive”. The result (in [4]; in [5]; in experiment [14]; in the experiment with Aromatase (Homo sapiens)) was inactive.

In the case of `CC(C)COC(=O)CC(C(=O)OCC(C)C)S(=O)(=O)O` (stereo not drawn), the Potency result in experiment [1], in [2], in [3], in experiment [6], in experiment [7] and in [8] was “inactive” in each case. For the same molecule, the Potency result in experiment [9], in [10], in [11] and in experiment [12] was “inactive” in each case. Further, the outcome (in [4]; in experiment [5]; in [13]; in experiment [14]; with Aromatase (Homo sapiens)) was inactive.

Consider `CC1CCC(C(C)(C)S)C(=O)C1` (stereo not drawn), for which the Potency entry in experiment [1], in [2], in experiment [3], in experiment [6], in experiment [8] and in [9] was “inactive” in each case. The Potency entry in [10], in [11] and in experiment [12] was “inactive” in each case. Moreover, the molecule was classed as inactive (in [5]; in [13]; in experiment [14]; in the experiment with Aromatase (Homo sapiens)).

For the molecule `Cc1ccccc1N1CCN(CCc2nnc3n2CCCC3)CC1`, the Potency entry in experiment [1], in experiment [2], in experiment [3], in experiment [6], in experiment [7] and in experiment [8] was “inactive” throughout. Also, in experiment [10], the Potency entry was “inactive”. The molecule was called inactive (in [4]; in experiment [14]; with Aromatase (Homo sapiens)).

Turning to `Nc1c(NC/C=C\COc2cc(CN3CCCCC3)ccn2)c(=O)c1=O`, the Potency entry in [1], in experiment [2], in experiment [3] and in experiment [10] was “inactive” throughout. In addition, the molecule was classed as inactive (in [4]; in experiment [5]; with Aromatase (Homo sapiens)). For the same molecule, the Potency in experiment [6] was 23.7 µM (active).

For `C[CH2][Ge]([Cl])([CH2]C)[CH2]C`, the Potency entry in [1], in [2], in experiment [3] and in experiment [8] was “inactive” in each case. Also, the outcome (in experiment [4]; in [5]; in [14]; with Aromatase (Homo sapiens)) was inactive.
